Inconclusive results are not listed. Unmarked numbers belong to inactive results. The source made the active and inactive calls. The call rests on the fitted dose curve.
Target: Beta-2 adrenergic receptor (Homo sapiens) (UniProt P07550)
Assay: Adrenergic beta2 receptor (ADRB2) small molecule antagonists, cell-based qHTS assay (AID 1963592); further: nearly all actives have a fitted effect of over 50% in size
Conditions: CHO-ADRB2 cells, isoproterenol-stimulated cAMP HTRF ratio, 0.5 h; series mostly up to 92.4 µM; activity change, negative = inhibition: at the top concentration
Text: U.S. Tox21 Program National Center for Advancing Translational Sciences [NCATS] Division of Preclinical Innovation [DPI] U.S. Environmental Protection Agency [EPA] National Institutes of Environmental Health Sciences [NIEHS] National Toxicology Program [NTP] U.S. Food and Drug Administration [FDA] Tox21 Assay Overview: Beta adrenergic receptors (Beta-ARs) belong to the G-protein coupled receptor (GPCR) superfamily, includes three subtypes - beta1, beta2, and beta3. Beta1-AR is the predominant receptor subtype expressed in the heart, and beta2-AR is expressed in the kidney, lung, blood vessel and in the heart, and beta3 is found in the adipocytes. Beta1 and 2 ARs couple to Gs protein and elevate cyclic adenosine mono phosphate (cAMP), which activates protein kinase A and leads to the downstream signaling responsible for the physiological actions. Beta-AR agonists or antagonists are the most prescribed therapeutic agents for heart failure and asthma, and these were one of the first target receptors for the rational drug design. Tox21 10K compound library was screened using the cAMP-Gs dynamic assay (Cisbio Bioassays, Shelton, CT) to identify agonists/antagonists of the Gs-coupled human adrenergic, beta2 receptor (ADRB2) in the CHO-ADRB2 cell line (Codex BioSolutions, Inc. Gaithersburg, MD), which stably over-expresses ADRB2. The principle of cAMP-Gs dynamic assay is based on HTRF technology, which facilitates the fluorescence resonance energy transfer (FRET) between donor Europium cryptate and acceptor d2-labeled cAMP. The cAMP generated within cells competes with the red acceptor, d2-labled cAMP, for binding to the monoclonal anti-cAMP-cryptate (Europium donor). An increase in intracellular cAMP leads to the disruption of FRET signal, and the signal is inversely proportional to the cAMP concentration. Propranolol HCl (Sigma-Aldrich, St. Louis, MO) was used as a positive control in the screening.
Tox21 Assay Protocol Summary: CHO-ADRB2 cells were dispensed at 1,000/well in 4uL assay medium into white/solid 1536-well plates (Greiner Bio-One North America Inc., Monroe, NC) using a Multidrop Combi dispenser (ThermoFisher Scientific, Waltham, MA). The assay plates were incubated at 37C and 5% CO2 for an overnight (18-20hr). Then positive control and test compounds dissolved in DMSO were transferred to the assay plates at 23nL using a Pintool station (Wako, San Diego, CA). Following the compound and positive control transfer, 1uL agonist-stimulation mix containing 1nM Isoproterenol HCl, 100uM IBMX and 25uM Ro-20-1724 was added to each well of the assay plates using BioRAPTR Flying Reagent Dispenser (FRD, Beckman Coulter, Brea, CA). The assay plates were incubated at room temperature for 0.5hr. Then 2.5ul each d2-labled cAMP and anti-cAMP-cryptate solutions were added separately to each well of the assay plates using an FRD and the assay plates were incubated at room temperature for 1hr. The fluorescence signal was measured at two different wavelengths (665nm and 615nm) using an Envision plate reader (Perkin Elmer, Shelton, CT). Data were expressed as the ratio of 665 nm/615 nm.
On the % scale 0 is the no-effect control and ±100 the full control effect.

Beta-2 adrenergic receptor (Homo sapiens), sequence (P07550 whole entry, looked up): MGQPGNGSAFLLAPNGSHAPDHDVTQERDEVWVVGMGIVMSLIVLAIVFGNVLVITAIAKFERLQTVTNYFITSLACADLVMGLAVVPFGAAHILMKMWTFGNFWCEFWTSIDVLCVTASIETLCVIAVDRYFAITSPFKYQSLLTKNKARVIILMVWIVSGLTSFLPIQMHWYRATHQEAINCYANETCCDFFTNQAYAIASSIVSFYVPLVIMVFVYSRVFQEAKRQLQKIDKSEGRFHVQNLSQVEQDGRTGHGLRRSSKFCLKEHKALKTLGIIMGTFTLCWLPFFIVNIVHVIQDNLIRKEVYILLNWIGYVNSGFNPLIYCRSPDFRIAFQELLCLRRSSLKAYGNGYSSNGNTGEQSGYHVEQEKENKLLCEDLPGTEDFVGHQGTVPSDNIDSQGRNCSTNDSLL

Row | Structure (SMILES) | activity change, negative = inhibition | Potency
1 | COCc1ccc(COC)cc1 | 4.25% | –
2 | Cc1cc(C)c(N)c(Cl)c1 | 1.33% | –
3 | Nc1c(S(=O)(=O)O)cc(Br)c2c1C(=O)c1ccccc1C2=O | -1.42% [at 42.5 µM] | –
4 | Cc1ccc(-c2ccccc2)cc1 | -1.45% | –
5 | NC(=O)c1ncn([C@@H]2O[C@H](CO)[C@@H](O)[C@H]2O)c1O | -4.32% [at 42.5 µM] | –
6 | Oc1ccc2c(c1)OC[C@@H](N1CCC(O)(c3ccc(F)cc3)CC1)[C@H]2O | -4.49% [at 42.5 µM] | –
7 | OC1OC[C@@H](O)[C@H](O)[C@H]1O (stereo not given in full) | 1.86% | –
8 | CC(Cl)COP(=O)(OCC(C)Cl)OCC(C)Cl (stereo not given) | 1.74% | –
9 | CN1CCOCC1 | – | inactive
10 | C[C@@H]1CCC[C@H](C)N1CCCC(O)(c1ccccc1)c1ccccn1 (stereo not given in full) | -6.31% [at 42.5 µM] | –
11 | O=C1CC(c2ccc(Cl)cc2)CC(=O)N1 | 1.62% [at 42.5 µM] | –
12 | O=[Si]=O | -3.88% | –
13 | CC(=O)[C@@]1(O)CC[C@H]2[C@@H]3CCC4=CC(=O)CC[C@]4(C)[C@H]3CC[C@@]21C | – | inactive
14 | CC(C)CC(C)O (stereo not given) | – | inactive
15 | CC1(C)O[C@@H]2C[C@H]3[C@@H]4C[C@H](F)C5=CC(=O)C=C[C@]5(C)[C@@]4(F)[C@@H](O)C[C@]3(C)[C@]2(C(=O)CO)O1 | – | inactive
16 | CC[C@]12CCCN3CCc4c(n(c5ccccc45)[C@@](O)(C(=O)OC)C1)[C@@H]32 | – | inactive
17 | COc1cc(N)c(Cl)cc1C(=O)NC1CCN(Cc2ccccc2)CC1 | -4.18% [at 42.5 µM] | –
18 | CCOC(=O)O[C@]1(C(=O)OCCl)CC[C@H]2[C@@H]3CCC4=CC(=O)C=C[C@]4(C)[C@H]3[C@@H](O)C[C@@]21C | 0.36% [at 42.5 µM] | –
19 | CCCCCCCCCCCC(=O)OCC(C)OC(=O)CCCCC(=O)O (stereo not given) | 2.65% [at 42.5 µM] | –
20 | CCCCC(CC)COCCO (stereo not given) | -2.42% | –

Row | Structure (SMILES) | activity change, negative = inhibition | Potency
21 | O=C1CCC(=O)N1 | -0.765% | –
22 | C#CC(O)CCC (stereo not given) | 1.73% | –
23 | COC(=O)c1cc(Cl)ccc1NS(=O)(=O)C(F)(F)F | -0.708% [at 42.5 µM] | –
24 | CCCOC(C(=O)OC1CCN(C)CC1)(c1ccccc1)c1ccccc1 | -0.389% [at 42.5 µM] | –
25 | CC(C)COC(=O)c1ccc(N)cc1 | 0.921% [at 42.5 µM] | –
26 | O=C(O)c1cc(=O)[nH]c(=O)[nH]1 | – | inactive
27 | O=C1c2ccccc2CCc2ccccc21 | – | inactive
28 | C=CCCCCCCCC | 1.36% | –
29 | CC(C)(C)S | 0.231% | –
30 | C[Si](C)O[Si](C)C | 0.492% | –
31 | O=C1NC(=O)[C@@]2(CCOc3ccc(F)cc32)N1 | 4.98% [at 42.5 µM] | –
32 | O=C(c1ccccc1)c1ccccc1O | – | inactive
33 | N#CCC(=O)O | – | inactive
34 | CCOC(=O)n1ccn(C)c1=S | – | inactive
35 | O=C(O)CC(=O)O | 2.82% | –
36 | COC(=O)/C=C/c1ccccc1 | – | inactive
37 | CCCCCCOC(=O)c1ccccc1O | 4.3% | –
38 | Cc1ccc(S(=O)(=O)O)c(C)c1 | -8.2% | –
39 | Cc1cncc(C)c1 | 7.72% | –
40 | CCC(=O)OC(C)c1ccccc1 (stereo not given) | -15.3% | –
